Assay results reported in PubChem BioAssay (Tox21).
A number with no mark means an inactive call. Active and inactive are the calls of the source. Calls come from the whole dose curve; as a rule, active = well fitted curve in the direction sought with a large enough effect in the repeat runs; inconclusive = weak or mixed curves; inactive = flat fitted curve, though single readings scatter.

Assay: qHTS assay to test for compound auto fluorescence at 590 nm (red) in HepG2 cell free culture (AID 720684)
Details: cell-free medium autofluorescence, red 540/590 nm; series mostly up to 91.3 µM
How it was run: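 Rose Bengal sodium served as the reference for red signal. Test compounds were dispensed into serum-containing MEM (10% FBS) without cells, and plates were read at 540/590 nm.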
% is set by controls: 0 for no effect and ±100 for the full control effect.

Row | Compound | outcome | fluorescence, % of Rose Bengal
1 | CO[C@@]1(NC(=O)CSCC#N)C(=O)N2C(C(=O)O)=C(CSc3nnnn3C)CS[C@@H]21 | inactive | 
2 | Nc1ccc(Oc2ccc(N)c(N)c2)cc1 | inactive | 
3 | CCOc1ccc(NS(=O)(=O)c2ccc(N)cc2)nn1 | inactive | 
4 | C=CCCC=C | inactive | 
5 | Nc1cccc(S(=O)(=O)O)c1 | inactive | 
6 | CC(CNC1CCCCC1)OC(=O)c1ccccc1 (stereo not given) |  | 0.136% [at 18.6 µM]
7 | C1CCOC1 | inactive | 
8 | Cc1c(-c2ccccc2)oc2c(C(=O)OCCN3CCCCC3)cccc2c1=O |  | -0.137% [at 18.6 µM]
9 | CCCCC1CCC(=O)O1 (stereo not given) | inactive | 
10 | CCCN(CCC)C(=O)C(CCC(=O)O)NC(=O)c1ccccc1 (stereo not given) | inactive | 
11 | CCN(CC)CCOc1ccc(Cc2ccccc2)cc1 | inactive | 
12 | CCCCCCCCCCCCCCCCOP(=O)([O-])OCC[N+](C)(C)C | inactive | 
13 | COc1ccc2nc(NC(=O)Nc3ccccc3)sc2c1 | inactive | 
14 | O=C(O)C(=O)Cc1c[nH]c2ccccc12 | inactive | 
15 | O=C(CC(=O)C(F)(F)F)c1ccccc1 | inactive | 
16 | CCCCOc1cc(C(=O)NCCN(CC)CC)c2ccccc2n1 |  | 0.52% [at 18.6 µM]
17 | Cc1ncc(CO)c(CN)c1O | inactive | 
18 | CCC/C=C/CO | inactive | 

Row | Compound | outcome | fluorescence, % of Rose Bengal
19 | COC(=O)C(C)O (stereo not given) | inactive | 
20 | CCc1nnc(NS(=O)(=O)c2ccc(N)cc2)s1 | inactive | 
21 | N#Cc1ccc(C(c2ccc(C#N)cc2)n2cncn2)cc1 | inactive | 
22 | O=C(O)[C@@H](O)[C@H](O)[C@H](O)[C@@H](O)C(=O)O | inactive | 
23 | Cc1cc(S(=O)(=O)O)c(N)cc1Cl | inactive | 
24 | O=C(O)c1cccc(Cl)c1Cl | inactive | 
25 | Cc1c(C(=O)NCCO)[n+](=O)c2ccccc2n1[O-] | inactive | 
26 | CC(C)(C)c1cccc(O)c1 | inactive | 
27 | Cc1ccc(C=O)s1 | inactive | 
28 | CC1(C)O[C@@H]2C[C@H]3[C@@H]4CCC5=CC(=O)CC[C@]5(C)[C@@]4(F)[C@@H](O)C[C@]3(C)[C@]2(C(=O)CCl)O1 |  | 0.173% [at 18.6 µM]
29 | COc1nc(C)nc(NC(=O)NS(=O)(=O)c2ccccc2OCCCl)n1 | inactive | 
30 | CN1CCN(c2c(F)cc3c(=O)c(C(=O)O)cn4c3c2SCC4)CC1 | inactive | 
31 | CCCCc1ccc2nc(NC(=O)OC)[nH]c2c1 |  | 0.0227% [at 18.6 µM]
32 | CCNCCO | inactive | 
33 | CN(C)CCOc1ccccc1Cc1ccccc1 | inactive | 
34 | Cc1cc2nc(N)sc2cc1C | inactive | 
35 | CN1CCN(c2c(F)cc3c(=O)c(C(=O)O)cn(CCF)c3c2F)CC1 | inactive | 
